Assay outcomes deposited in PubChem by several laboratories.
In the library only some 3.9% were active in any assay of this set; here they are far more common.
CCHF vOTU inh – CCHFV vOTU protease inhibition; hit rate 0.55% among 370,000; Pep-AMC fluorescence; inhibition, % at 11.5 µM; AID 651958; in the data active = inhibition above about 30%; note: 0% = vehicle wells with enzyme and 100% = no enzyme wells
SARS 3CLpro inh – SARS-CoV 3CLpro protease inhibition | inhibition, % at 6 µM | hit rate 0.14% among 290,000 | P0C6X7 | recombinant SARS-CoV 3CLpro, quenched FRET peptide cleavage | AID 1706; in the data active = inhibition above about 12%
BoNT-F LC inh – inhibitors of Botulinum neurotoxin F light chain protease | Multiplex microsphere protease cleavage assay, flow cytometry | inhibition, % at 10 µM | hit rate 0.22% among 360,000; in the data active = inhibition above about 35%, passing the limit was not always enough; inconclusive = no clear call, values can overlap the other calls; note: plate controls were buffer without enzyme for full effect and enzyme alone for no effect
BoNT A protease – BoNT A light chain protease inhibition; multiplex microsphere protease substrate cleavage, flow cytometry; hit rate 0.17% among 360,000; inhibition, % at 10 µM; note: plate controls were buffer without enzyme for full effect and enzyme alone for no effect
Bead autofluor – counter-screen for toxin protease inhibitors: compound fluorescence. compound autofluorescence counterscreen, microsphere flow cytometry; active compounds read high. fluorescence intensity (no concentration beside the values). hit rate 3.1% among 360,000; in the data active = fluorescence intensity above about 16000; inconclusive = no clear call, values can overlap the other calls
Anthrax LF prot – blocks Bacillus anthracis lethal factor protease. P15917. multiplex microsphere protease cleavage assay, LF. inhibition, % at 10 µM. hit rate 0.12% among 360,000; note: plate controls were buffer without enzyme for full effect and enzyme alone for no effect
Target sequence (P15917 whole entry, looked up): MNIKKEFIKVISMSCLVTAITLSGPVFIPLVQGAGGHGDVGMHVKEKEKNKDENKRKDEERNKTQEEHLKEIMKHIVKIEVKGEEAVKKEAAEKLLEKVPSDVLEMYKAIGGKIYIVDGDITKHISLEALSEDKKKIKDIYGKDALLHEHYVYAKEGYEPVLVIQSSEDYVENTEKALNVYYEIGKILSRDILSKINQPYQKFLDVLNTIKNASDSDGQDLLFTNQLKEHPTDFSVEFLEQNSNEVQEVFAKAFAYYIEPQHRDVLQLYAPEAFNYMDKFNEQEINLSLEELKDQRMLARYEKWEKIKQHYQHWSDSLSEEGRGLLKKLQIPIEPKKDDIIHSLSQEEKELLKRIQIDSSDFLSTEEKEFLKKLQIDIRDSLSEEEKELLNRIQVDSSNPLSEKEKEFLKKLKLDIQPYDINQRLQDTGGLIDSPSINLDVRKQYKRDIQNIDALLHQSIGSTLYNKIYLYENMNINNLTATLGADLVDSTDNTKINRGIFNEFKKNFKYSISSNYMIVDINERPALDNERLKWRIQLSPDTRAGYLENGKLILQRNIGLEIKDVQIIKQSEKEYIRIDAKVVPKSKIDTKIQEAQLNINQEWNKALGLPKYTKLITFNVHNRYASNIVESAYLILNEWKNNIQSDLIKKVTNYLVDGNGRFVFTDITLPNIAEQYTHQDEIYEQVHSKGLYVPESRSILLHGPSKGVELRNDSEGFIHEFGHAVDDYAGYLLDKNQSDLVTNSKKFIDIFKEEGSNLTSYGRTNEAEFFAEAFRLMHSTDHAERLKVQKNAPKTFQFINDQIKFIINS
BoNT-A LC CP1 – BoNT/A light chain protease inhibition | hit rate 3% among 720 | multiplex microsphere protease assay, flow cytometry | inhibition, % at 10 µM | shares compounds with BoNT-F LC inh; in the data active = inhibition above about 32%
BoNT-F LC CP1 – inhibitors of Botulinum neurotoxin F light chain protease. shares compounds with BoNT-F LC inh. inhibition, % at 10 µM. multiplex microsphere protease cleavage assay, flow cytometry. 720 tested, under 10 active; call rule not given here
Anthrax LF CP1 – inhibitors of Bacillus anthracis lethal factor protease | 720 tested, under 10 active | multiplex microsphere protease cleavage assay, LF | shares compounds with BoNT-F LC inh | inhibition, % at 10 µM; call rule not given here
An asterisk follows results filed as active; ? = inconclusive; nt = no result shown. Cut-off read from the data, not from the text of the source, unless noted: active = inhibition above about 30%; inconclusive = no clear call, values can overlap the other calls; inactive = below that.

SMILES	CCHF vOTU inh	SARS 3CLpro inh	BoNT-F LC inh	BoNT A protease	Bead autofluor	Anthrax LF prot	BoNT-A LC CP1	BoNT-F LC CP1	Anthrax LF CP1
OC1CN=C2CCCc3c2n(c2ccc(Cl)cc32)C1 (centres undefined)	-7	-2	24	54*	4022	42*	4	0	8
CCOC(=O)c1c(-c2cccs2)csc1NC(=O)CC(C)C	10	-6	-9	0	4044	0	nt	nt	nt
O=C(CSc1nnc(-c2ccccc2)n1-c1ccccc1)Nc1ccc(Oc2ccccc2)cc1	-4	nt	nt	nt	nt	nt	nt	nt	nt
Clc1ccccc1-c1nnc2n1CCCCC2	-13	2	-17	-10	3259	37*	0	5	2
C[C@]12Cc3ccccc3C1CC1=N[C@@H](c3ccc(C(F)(F)F)cc3)O[C@@]13C[C@@H]2C(=O)N3Cc1ccncc1 (some centres undefined)	5	nt	nt	nt	nt	nt	nt	nt	nt
Cc1nc2ccc(S(=O)(=O)NCC(=O)N(C)Cc3ccccc3F)cc2s1	-4	nt	nt	nt	nt	nt	nt	nt	nt
CCS(=O)(=O)N1CCC(C(=O)Oc2ccccc2)CC1	9	-1	39*	1	4002	-2	0	-3	1
COc1ccc(-c2c(C#N)c(N)nc3sc(C(=O)c4ccccc4)c(N)c23)cc1	-1	-2	7	44*	2561	18	8	-3	5
Cc1ccc(S(=O)(=O)Nc2ccc3ccccc3c2)cc1	-3	nt	-6	0	3935	-1	nt	nt	nt
N#Cc1ccccc1NC(=O)CN1CCN(Cc2ccccc2)CC1	5	-5	46*	2	3660	-1	-2	-7	1
Clc1ccc(-c2nc(N3CCCCC3)nc3ccccc23)cc1	2	-5	59*	32*	10695	16	11	-1	2
CN(Cc1ccc(F)cc1)C(=O)c1cccc2c1C(=O)N(Cc1cccnc1)C2	3	nt	nt	nt	nt	nt	nt	nt	nt
COc1cc(OC)cc(C(=O)Nn2cnnc2)c1	-9	8	?	3	3694	37*	0	-6	-2
COc1ccc(/C(O)=C2/C(=O)C(=O)N(CCN(C)C)C2c2ccccc2)cc1Cl (centres undefined)	5	4	-4	0	3324	-4	nt	nt	nt
Cc1ccccc1OCC(=O)Nc1nnc(C2CCCCC2)s1	11	3	47*	-1	2965	-2	-1	-3	-2
COc1ccc(C(=O)Nc2nc(-c3ccc([N+](=O)[O-])cc3)c(-c3ccccc3)s2)cc1	5	7	15	29	2430	31*	24	3	18
CCOC(=O)N1CCN(C(=O)c2cccn3c(=O)c4cc(Br)ccc4nc23)CC1	-24	-2	-1	1	4184	-7	nt	nt	nt
COc1cccc(-c2nnc3sc(-c4ccc(Br)o4)nn23)c1	2	nt	nt	nt	nt	nt	nt	nt	nt
COCCn1cc(C(=O)N2CCCC(C)C2)c2c3ccccc3n(C)c2c1=O (centres undefined)	-42	-5	4	0	11638	-2	nt	nt	nt
Cc1ccc(-n2cc3c(-c4cccc(Br)c4)nnc(C)c3n2)cc1	19	-1	63*	?	38801*	?	5	28	0
CC(=O)OCC(COC(C)=O)(CN1C(=O)c2ccccc2C1=O)CN1C(=O)c2ccccc2C1=O	-6	nt	nt	nt	nt	nt	nt	nt	nt
CCCC(=O)NC(Nc1ccc(S(=O)(=O)Nc2cc(C)on2)cc1)(C(=O)OCC)C(F)(F)F (centres undefined)	7	-9	0	0	8537	3	nt	nt	nt
CN1C(=O)c2cc(NC(=O)Nc3ccccc3)ccc2OC[C@H]2O[C@@H](CC(=O)NC3Cc4ccccc4C3)CC[C@@H]21	2	nt	nt	nt	nt	nt	nt	nt	nt
C=CCN1C(=O)[C@@H](CC(=O)N2CCCCC2)[C@]2(C(=O)OC)CCCCC=C12	-5	nt	nt	nt	nt	nt	nt	nt	nt
Clc1cccc(OCc2nc(-c3ccncc3)no2)c1	0	0	44*	4	2544	-2	1	-5	1
SMILES	CCHF vOTU inh	SARS 3CLpro inh	BoNT-F LC inh	BoNT A protease	Bead autofluor	Anthrax LF prot	BoNT-A LC CP1	BoNT-F LC CP1	Anthrax LF CP1
COC(=O)[C@H](CC(C)C)N1Cc2nnn(Cc3ccccc3)c2-c2cc(F)ccc2S1(=O)=O	2	nt	nt	nt	nt	nt	nt	nt	nt
CSc1nnc2c(n1)c(C)nn2-c1cccc(C)c1	-4	1	10	69*	6571	53*	33*	4	20
C[C@H](CO)N1C[C@H](C)[C@H](CN(C)C(=O)Nc2ccc(N3CCCCC3)cc2)OCc2cnnn2CCCC1=O	-9	nt	nt	nt	nt	nt	nt	nt	nt
Cc1cc(C(=O)Nc2cc(C(C)(C)C)on2)c(C)o1	0	-2	?	-1	5818	100*	0	-1	-2
Cc1ccc2[nH]c(CNC(=O)C3CCCCC3)cc2c1	9	0	-86	93*	2959	3	-1	-10	-2
NS(=O)(=O)c1cc([N+](=O)[O-])ccc1NCc1cccnc1	-12	-1	39*	4	4090	2	0	0	0
CCn1c(SCc2ccccc2)nnc1C1CCN(S(=O)(=O)c2ccc(OC)cc2)CC1	-15	3	35*	0	3835	-1	-1	-4	3
CS(=O)(=O)Nc1ccc(C2=NN(C(=O)CCCC(=O)O)C(c3cccs3)C2)cc1 (centres undefined)	-324	1	37*	-4	4361	-3	0	-3	-4
CCc1nnc(NC(=O)CN2CCN(Cc3ccccc3Cl)CC2)s1	-8	-1	?	-2	3362	42*	0	-2	-1
CC(=O)Nc1ccc(NC(=O)c2sc(-c3ccccc3)nc2C)cc1	12	-4	43*	-3	3706	22	1	-2	0
CCOC(=O)[C@]12CCCCC/C=C\1N(Cc1ccc(OC)cc1)C(=O)[C@H]2CC(=O)NCCCOC	-1	nt	nt	nt	nt	nt	nt	nt	nt
O=C1CN(C(=O)c2ccccc2)c2ccccc2N1	0	-1	3	1	3334	-2	nt	nt	nt
COc1ccc(-c2nc(CSCC(=O)NC3CC3)c(C)o2)cc1OC	-6	-1	2	-1	5540	-2	nt	nt	nt
O=C(O)c1ccc(NC(=O)c2cccc(S(=O)(=O)Nc3ccc(C(=O)O)cc3)c2)cc1	1	-5	39*	3	3985	7	0	4	2
Cc1c(C(=O)Nc2ccc(C(=O)Nc3ccccc3)cc2)cccc1[N+](=O)[O-]	-20	1	-6	-2	3103	5	nt	nt	nt
COC(=O)C1=C(C)N(Cc2ccccc2C(F)(F)F)C(=NCc2ccc(OC)cc2)NC1c1cccc(Cl)c1 (centres undefined)	7	nt	nt	nt	nt	nt	nt	nt	nt
CCn1c(SCC(=O)NCc2ccco2)nc2ccccc2c1=O	-4	1	-4	-1	4683	-2	nt	nt	nt
O=S(=O)(c1ccccc1F)N1CCc2ccccc2C1	10	7	?	0	3906	34*	-1	-2	-2
O=C(CSc1nnc(-c2ccc(S(=O)(=O)N3CCCC3)cc2)o1)N1CCCC1	nt	-3	nt	nt	nt	nt	nt	nt	nt
